# Calls of active or inactive are those of the source.
# Columns and labels:
# [1] = small molecules captured by biotinylated probe aFSTL3 – biochemical, small-molecule microarray, fluorescence 635/667, stem cell growth factor project, primary screen (AID 1064); conditions: higher = more signal;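 further: measures binding of the biotinylated anti-FSTL3 antibody to printed compounds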
# [2] = binders from COS7 lysate, DM2A8 probe, primary screen, torsin A project, cell lysate, small-molecule microarray, fluorescence 635/667 (AID 1065); conditions: higher = more signal, COS7 lysate expressing mutant human TOR1A
# [3] = small molecules captured by biotinylated probe aFGF2 – biochemical, small-molecule microarray, fluorescence 635/667, stem cell growth factor project, primary screen (AID 1067); conditions: higher = more signal;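 further: measures binding of biotinylated aFGF2 protein to printed compounds on slides; z-score merges feature fluorescence and signal-to-noise across triplicate slides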
# [4] = small molecules captured by biotinylated probe aFGF10 – biochemical, small-molecule microarray, fluorescence 635/667, stem cell growth factor project, primary screen (AID 1071); conditions: higher = more signal;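 further: score merges 667 nm spot intensity and signal to noise from triplicate slides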
# [5] = target: Neurogenic locus notch homolog protein 2 (Homo sapiens) (UniProt Q04721); assay: small molecules binding Notch2 protein – biochemical, small-molecule microarray, 635 nm fluorescence, stem cell growth factors, primary screen (AID 1073); conditions: higher = more signal
# [6] = target: Pro-neuregulin-1, membrane-bound isoform (Homo sapiens) (UniProt Q02297); assay: small molecules binding neuregulin-1 protein – biochemical, small-molecule microarray, fluorescence 635/667, psychiatric disease protein project, primary screen (AID 1075); conditions: NRG1 binding, 635 nm fluorescence, higher = more signal;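 further: score combines 667 nm spot fluorescence with signal to noise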
# Sequence of Pro-neuregulin-1, membrane-bound isoform (Homo sapiens) (Q02297 whole entry, looked up, the tested form may be a part, canonical isoform): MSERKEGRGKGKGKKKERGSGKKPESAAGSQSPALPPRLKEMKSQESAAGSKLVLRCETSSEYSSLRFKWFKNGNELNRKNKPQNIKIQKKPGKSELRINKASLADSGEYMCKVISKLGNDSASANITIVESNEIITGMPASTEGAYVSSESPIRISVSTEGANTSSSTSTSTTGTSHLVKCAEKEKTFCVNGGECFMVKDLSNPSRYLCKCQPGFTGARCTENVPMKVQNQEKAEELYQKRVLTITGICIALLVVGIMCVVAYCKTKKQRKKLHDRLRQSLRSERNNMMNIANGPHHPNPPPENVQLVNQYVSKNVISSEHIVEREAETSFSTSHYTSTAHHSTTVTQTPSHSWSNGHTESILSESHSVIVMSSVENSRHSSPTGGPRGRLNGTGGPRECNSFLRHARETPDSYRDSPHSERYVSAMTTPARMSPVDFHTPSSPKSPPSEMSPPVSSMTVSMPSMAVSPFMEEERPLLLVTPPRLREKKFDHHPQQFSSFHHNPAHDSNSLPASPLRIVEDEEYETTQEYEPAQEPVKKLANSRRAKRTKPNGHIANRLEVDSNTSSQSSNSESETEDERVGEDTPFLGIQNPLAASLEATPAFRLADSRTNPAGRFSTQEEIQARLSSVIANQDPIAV
# [7] = tested on: Neuregulin-1 EGF-like domain; assay: small molecules binding NRG1 EGF domain – biochemical, small-molecule microarray, 635 nm fluorescence, primary screen (AID 1081); conditions: higher = more signal;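 further: binding of the protein to compounds printed on small-molecule microarray slides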
# [8] = FRG1 expression reporter modulators in myotubes – cell-based, C2C12 myotubes, firefly/Renilla luciferase, luminescence, FRG1 inhibition for FSHD, primary screen (AID 1084); conditions: FRG1 promoter luciferase, higher = more signal, called active from +8 up or from −8 down
# [9] = small molecules captured by biotinylated probe aFST – biochemical, small-molecule microarray, fluorescence 635/667, stem cell growth factor project, primary screen (AID 1086); conditions: higher = more signal;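 further: score merges 667 nm fluorescence with signal-to-noise of each printed compound spot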
# [10] = binders of probe aHhip on microarray, primary screen, stem cell growth factor project, biochemical, small-molecule microarray, fluorescence 635/667 (AID 1087); conditions: higher = more signal;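 further: score merges spot fluorescence at 667nm with spot signal to noise ratio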
# [11] = tested on: PRMT1 (protein arginine N-methyltransferase 1); assay: small molecules binding arginine methyltransferase PRMT1 – biochemical, small-molecule microarray, 635 nm fluorescence, primary screen (AID 1088); conditions: higher = more signal;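 further: binding of Prmt1 protein to compounds spotted on small-molecule microarray slides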
# [12] = growth effects on S. cerevisiae YJM789 – YJM789 clinical isolate, OD600, 24 h, basal, primary screen (AID 1089); conditions: higher = more signal, called active from +8 up or from −8 down;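 further: growth of clinical yeast isolate S. cerevisiae YJM 789 seeded 1000 cells per well; test concentration not given here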
# [13] = S. pombe growth modifiers, basal conditions – strain 972, OD600, 24 h, no modulator, primary screen (AID 1090);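 further: basal condition with compound alone and no growth modifier present; test concentration not given here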; conditions: S. pombe 972 growth, higher = more signal, called active from +8 up or from −8 down
# [14] = budding yeast growth modifiers under rapamycin – strain BY4716, OD600, 96 h, primary screen (AID 1091); further: test concentration not given here; conditions: S. cerevisiae BY4716 + rapamycin, higher = more signal, called active from +8 up or from −8 down
# [15] = target: Torsin-1A-interacting protein 2 (Homo sapiens) (UniProt Q8NFQ8); assay: small molecules binding lysate-expressed LULL1 – cell lysate, human LULL1 lysate, 635/667 nm fluorescence, primary screen (AID 1092); conditions: small-molecule microarray, hLULL1 lysate binding, 635 nm fluorescence; higher = more signal;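 further: probe is lysate of COS7 cells overexpressing human LULL1; score merges per-feature 667 nm fluorescence with signal-to-noise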
# Sequence of Torsin-1A-interacting protein 2 (Homo sapiens) (Q8NFQ8 whole entry, looked up): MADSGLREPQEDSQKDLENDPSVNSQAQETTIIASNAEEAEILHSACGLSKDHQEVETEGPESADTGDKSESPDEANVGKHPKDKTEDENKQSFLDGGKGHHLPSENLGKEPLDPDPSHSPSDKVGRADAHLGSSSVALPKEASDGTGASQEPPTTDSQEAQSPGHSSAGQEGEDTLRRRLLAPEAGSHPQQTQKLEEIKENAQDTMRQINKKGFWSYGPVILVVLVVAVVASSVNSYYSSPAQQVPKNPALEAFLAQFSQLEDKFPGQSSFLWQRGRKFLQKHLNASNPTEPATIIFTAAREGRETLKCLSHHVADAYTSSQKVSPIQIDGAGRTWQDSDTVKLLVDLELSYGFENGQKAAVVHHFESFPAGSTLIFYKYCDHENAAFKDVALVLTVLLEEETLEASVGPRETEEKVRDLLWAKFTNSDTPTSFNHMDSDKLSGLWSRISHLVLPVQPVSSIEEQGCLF
# [16] = optical density change of DRC41 E. coli – strain DRC41, OD650, 24 h, E. coli filamentation project, primary screen (AID 1093);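 further: MC1000 strain lacking acrAB efflux and sulA so SOS filamentation is blocked; test concentration not given here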; conditions: E. coli DRC41 growth, higher = more signal, called active from +8 up or from −8 down
# [17] = probe aLefty2 binding to arrayed compounds – biochemical, biotinylated probe, 635/667 nm fluorescence, primary screen (AID 1094); conditions: small-molecule microarray, higher = more signal;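 further: score merges spot fluorescence near 667 nm with spot signal-to-noise ratio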
# [18] = tested on: Noggin (protein binding on small-molecule microarray); assay: small molecules binding Noggin protein – biochemical, 635/667 nm fluorescence, primary screen (AID 1095); conditions: 635 nm fluorescence, higher = more signal;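 further: score merges 667 nm feature fluorescence with signal to noise over triplicate slides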
# [19] = target: Neurogenic locus notch homolog protein 3 (Homo sapiens) (UniProt Q9UM47); assay: small molecules binding NOTCH3 protein – biochemical, 635/667 nm fluorescence, primary screen (AID 1096); conditions: small-molecule microarray, 635 nm fluorescence, higher = more signal
# Sequence of Neurogenic locus notch homolog protein 3 (Homo sapiens) (Q9UM47 whole entry, looked up): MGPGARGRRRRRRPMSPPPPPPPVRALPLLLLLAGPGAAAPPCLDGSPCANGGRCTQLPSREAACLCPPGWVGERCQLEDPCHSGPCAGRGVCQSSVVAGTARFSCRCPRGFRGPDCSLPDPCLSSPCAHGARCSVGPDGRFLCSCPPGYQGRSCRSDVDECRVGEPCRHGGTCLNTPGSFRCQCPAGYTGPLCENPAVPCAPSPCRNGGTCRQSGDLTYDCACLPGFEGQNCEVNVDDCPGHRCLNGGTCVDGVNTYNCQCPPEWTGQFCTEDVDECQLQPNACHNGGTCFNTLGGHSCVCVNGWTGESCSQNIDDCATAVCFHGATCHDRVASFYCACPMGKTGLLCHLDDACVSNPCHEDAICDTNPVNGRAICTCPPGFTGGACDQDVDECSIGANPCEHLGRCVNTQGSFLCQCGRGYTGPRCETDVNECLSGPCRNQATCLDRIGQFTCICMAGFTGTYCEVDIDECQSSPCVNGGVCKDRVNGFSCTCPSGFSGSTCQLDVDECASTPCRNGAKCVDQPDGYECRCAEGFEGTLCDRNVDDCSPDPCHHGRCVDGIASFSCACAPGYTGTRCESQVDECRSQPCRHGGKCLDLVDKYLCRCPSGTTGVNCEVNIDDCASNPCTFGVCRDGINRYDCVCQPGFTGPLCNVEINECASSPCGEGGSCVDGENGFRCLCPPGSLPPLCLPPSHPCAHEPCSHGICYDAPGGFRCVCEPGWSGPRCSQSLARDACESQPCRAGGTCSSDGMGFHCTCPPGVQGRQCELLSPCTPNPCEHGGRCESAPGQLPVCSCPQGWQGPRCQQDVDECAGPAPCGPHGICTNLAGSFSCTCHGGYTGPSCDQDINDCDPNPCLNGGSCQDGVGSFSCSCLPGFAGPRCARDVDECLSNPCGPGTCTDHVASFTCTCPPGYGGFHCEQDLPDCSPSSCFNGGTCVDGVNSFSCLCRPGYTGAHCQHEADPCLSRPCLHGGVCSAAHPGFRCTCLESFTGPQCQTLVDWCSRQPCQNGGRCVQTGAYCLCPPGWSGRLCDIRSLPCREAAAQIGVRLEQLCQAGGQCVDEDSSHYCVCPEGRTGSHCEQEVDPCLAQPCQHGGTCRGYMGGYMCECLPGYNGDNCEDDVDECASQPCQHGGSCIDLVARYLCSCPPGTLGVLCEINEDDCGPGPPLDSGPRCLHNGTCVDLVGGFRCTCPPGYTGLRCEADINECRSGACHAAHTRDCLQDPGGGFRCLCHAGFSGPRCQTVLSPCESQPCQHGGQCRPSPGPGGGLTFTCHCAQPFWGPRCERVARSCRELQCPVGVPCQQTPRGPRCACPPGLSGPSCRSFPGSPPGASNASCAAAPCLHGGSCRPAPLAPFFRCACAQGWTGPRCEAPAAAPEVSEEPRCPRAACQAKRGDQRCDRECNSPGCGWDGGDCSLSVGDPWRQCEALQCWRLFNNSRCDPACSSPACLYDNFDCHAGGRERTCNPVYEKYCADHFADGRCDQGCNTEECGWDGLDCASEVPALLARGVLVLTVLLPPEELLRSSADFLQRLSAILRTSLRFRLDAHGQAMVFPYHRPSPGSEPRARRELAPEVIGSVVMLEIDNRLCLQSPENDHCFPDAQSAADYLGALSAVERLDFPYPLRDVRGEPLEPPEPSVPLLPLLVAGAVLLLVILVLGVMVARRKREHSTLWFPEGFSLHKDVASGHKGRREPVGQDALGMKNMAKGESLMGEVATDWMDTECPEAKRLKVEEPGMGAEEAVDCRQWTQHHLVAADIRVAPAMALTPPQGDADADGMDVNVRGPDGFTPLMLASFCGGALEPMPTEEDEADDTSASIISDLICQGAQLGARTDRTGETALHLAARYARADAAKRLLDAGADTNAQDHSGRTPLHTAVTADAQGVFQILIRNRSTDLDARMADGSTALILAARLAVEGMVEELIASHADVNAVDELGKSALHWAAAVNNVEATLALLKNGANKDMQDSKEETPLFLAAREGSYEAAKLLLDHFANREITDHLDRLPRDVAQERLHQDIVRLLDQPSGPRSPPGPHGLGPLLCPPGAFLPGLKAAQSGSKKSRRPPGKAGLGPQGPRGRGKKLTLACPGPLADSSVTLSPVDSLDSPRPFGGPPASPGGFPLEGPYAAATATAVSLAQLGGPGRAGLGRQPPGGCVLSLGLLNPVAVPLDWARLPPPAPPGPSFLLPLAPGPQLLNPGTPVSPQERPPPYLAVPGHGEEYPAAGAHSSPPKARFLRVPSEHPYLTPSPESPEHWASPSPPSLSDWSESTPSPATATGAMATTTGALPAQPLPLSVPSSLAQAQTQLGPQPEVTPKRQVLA
# [20] = probe aEGFR binding to arrayed compounds – biochemical, biotinylated probe, 635/667 nm fluorescence, primary screen (AID 1097); conditions: small-molecule microarray, higher = more signal;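 further: probe is a biotinylated anti-EGFR antibody binding compounds printed on slides; score combines fluorescence near 667 nm and signal to noise of each spot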
Compound,composite z-score [1],composite z-score [2],composite z-score [3],composite z-score [4],composite z-score [5],composite z-score [6],composite z-score [7],z-score [8],composite z-score [9],composite z-score [10],composite z-score [11],z-score [12],z-score [13],z-score [14],composite z-score [15],z-score [16],composite z-score [17],composite z-score [18],composite z-score [19],composite z-score [20]
C=CCN(Cc1ccccc1)C(=O)C(c1cccs1)N(CCOCCO)C(=O)/C=C\C(=O)O (stereo not given),0.713,-1.43,-0.203,-0.873,-1.04,-0.353,-0.421,0.919 (inactive),-1.59,-0.341,-0.785,-2.16 (inactive),0.0374 (inactive),-1.01 (inactive),1.2,2.25 (inactive),-0.0555,-2.41,-1.7,-0.329
[N-]=[N+]=NCc1ccccc1C[C@]1(C(=O)N2CCOCC2)N=C(c2ccc(OCCCO)cc2)O[C@H]1c1ccccc1N=[N+]=[N-],0.0631,1.43,0.136,1.12,1.55,0.872,1.29,-0.395 (inactive),2.05,0.259,1.41,-1.18 (inactive),-2.26 (inactive),2.79 (inactive),3.51,0.188 (inactive),0.349,1.5,1.03,0.144
C=CCNC(=O)[C@H]1[C@@H]2C(=O)O[C@@H](c3ccccc3)[C@@H](c3ccccc3)N2[C@@H](c2ccc(O)cc2)[C@]12C(=O)N(C(=O)OCCOC)c1ccc(C#CCNC(N)=O)cc12,-0.14,-0.019,-0.0996,0.379,0.729,0.0037,0.879,-0.226 (inactive),0.007,0.0722,1.42,0.905 (inactive),0.311 (inactive),1.63 (inactive),0.922,-0.781 (inactive),0.136,0.79,0.924,0.0821
COCCOC(=O)N1C(=O)[C@@]2(c3cc(C#Cc4ccc(OC)cc4)ccc31)[C@H](c1ccc(O)cc1)N1[C@H](c3ccccc3)[C@H](c3ccccc3)OC(=O)[C@H]1[C@@H]2C(=O)NC[C@H](O)c1ccccc1,-0.273,0.101,-0.155,0.63,1.29,1.53,1.34,0.1 (inactive),0.536,0.192,1.54,1.5 (inactive),0.217 (inactive),2.82 (inactive),2.16,0.873 (inactive),-0.09,1.48,1.08,0.0209
CN(C)CCCC[C@@H]1NC(=O)[C@H]2C[C@@H](C(=O)NCCCCCNC(=O)CS)[C@@H](c3cccc(OCCO)c3)N2C1=O,-0.23,0.411,-0.0785,-0.0727,-0.21,0.727,1.27,0.498 (inactive),0.0184,-0.305,1.18,-1.14 (inactive),-1.3 (inactive),-0.296 (inactive),2.79,-0.328 (inactive),0.0144,1.54,0.534,-0.136
CCOC(=O)C=Cc1cc([N+](=O)[O-])ccc1O,0.36,-0.11,-0.159,-0.239,-1,-0.306,0.358,2.07 (inactive),-0.31,0.0044,0.385,-1.21 (inactive),-0.201 (inactive),-1.62 (inactive),0.381,-0.828 (inactive),-0.088,-0.609,-0.465,-0.141

# — PubChem BioAssay
